Calls of active or inactive are those of the source. Rule for the calls: active = hit-call score of the fitted dose curve at least 0.9, where 1 is the maximum; inactive = score below 0.9.
Assays:
Conditions in all cases: mRNA level, 48 h; actives raise or lower the signal
[1] = read-out: Intercellular Adhesion Molecule 1 (ICAM1), ICAM1 (gene 3383); test: LTEA_HepaRG_ICAM1: Life Technologies and Expression Analysis (LTEA) Assay for Intercellular Adhesion Molecule 1 (ICAM1) using HepaRG (AID 2283507)
Method in brief: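 ICAM1 transcript levels measured by qRT-PCR, normalized to three housekeeping genes (ACTB, GAPDH, POLR2A), after 48 h chemical exposure of HepaRG cells. Duplicate eight-point half-log series from 100 uM in 0.5% DMSO; gain or loss fitted against vehicle.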

[2] = read-out: Insulin-like growth factor-binding protein 1 (IGFBP1), IGFBP1 (gene 3484); test: LTEA_HepaRG_IGFBP1: Life Technologies and Expression Analysis (LTEA) Assay for Insulin-like growth factor-binding protein 1 (IGFBP1) using HepaRG (AID 2283508)
Method in brief: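 Read-out is qRT-PCR transcript level normalized to three housekeeping genes, fitted in both directions against 0.5% DMSO. Differentiated HepaRG cells received eight half-log concentrations (top 100 uM) in duplicate for 48 h in serum-free induction medium.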

[3] = read-out: Interleukin 6 (IL6), IL6 (gene 3569); test: LTEA_HepaRG_IL6: Life Technologies and Expression Analysis (LTEA) Assay for Interleukin 6 (IL6) using HepaRG (AID 2283509)
Method in brief: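 qRT-PCR read-out of IL6 transcript, normalized to three housekeeping genes, after 48 h chemical exposure of HepaRG cells; 8-point half-log series, top 100 uM, 0.5% DMSO vehicle. Bidirectional curve fitting against DMSO baseline.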

[4] = read-out: Interleukin 6 Receptor (IL6R), IL6R (gene 3570); test: LTEA_HepaRG_IL6R: Life Technologies and Expression Analysis (LTEA) Assay for Interleukin 6 Receptor (IL6R) using HepaRG (AID 2283510)
Method in brief: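 HepaRG, 48 h exposure, 8-pt half-log series, top 100 uM, 0.5% DMSO vehicle, duplicates. Read-out: TaqMan qRT-PCR of IL6R transcript, housekeeping-gene normalized. Gain or loss fitted relative to DMSO baseline.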

[5] = read-out: Potassium channel subfamily K member 1 (KCNK1), KCNK1 (gene 3775); test: LTEA_HepaRG_KCNK1: Life Technologies and Expression Analysis (LTEA) Assay for Potassium channel subfamily K member 1 (KCNK1) using HepaRG (AID 2283511)
Method in brief: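 HepaRG, 48 h exposure, 8-pt half-log series top 100 uM, 0.5% DMSO vehicle, duplicates. Readout: KCNK1 transcript by qRT-PCR (Fluidigm array), housekeeping-normalized; bidirectional curve fit relative to DMSO baseline.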

[6] = read-out: Keratin 19 (KRT19), KRT19 (gene 3880); test: LTEA_HepaRG_KRT19: Life Technologies and Expression Analysis (LTEA) Assay for Keratin 19 (KRT19) using HepaRG (AID 2283512)
Method in brief: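 KRT19 transcript measured by TaqMan qRT-PCR, referenced to three housekeeping genes, after HepaRG cells received test chemicals for 48 h. Eight half-log concentrations, top 100 uM, 0.5% DMSO vehicle; increases and decreases both fitted.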

[7] = read-out: JUN Transcription Factor, JUN (gene 3725); test: LTEA_HepaRG_JUN: Life Technologies and Expression Analysis (LTEA) Assay for JUN Transcription Factor using HepaRG (AID 2283513)
Method in brief: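 HepaRG, 48 h exposure, 8-pt half-log series top 100 uM, 0.5% DMSO, duplicate. JUN mRNA by qRT-PCR (Fluidigm), housekeeping-normalized (ACTB/GAPDH/POLR2A); bidirectional curve fit vs DMSO baseline.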

[8] = read-out: Lipase C (LIPC), LIPC (gene 3990); test: LTEA_HepaRG_LIPC: Life Technologies and Expression Analysis (LTEA) Assay for Lipase C (LIPC) using HepaRG (AID 2283514)
Method in brief: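 HepaRG, 48 h exposure, 8-pt half-log series from 100 uM in 0.5% DMSO, duplicates. Readout: LIPC mRNA by Fluidigm qRT-PCR, housekeeping-normalized (ACTB/GAPDH/POLR2A). Gain or loss fitted bidirectionally against DMSO baseline.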

[9] = read-out: Lipoprotein lipase (LPL), LPL (gene 4023); test: LTEA_HepaRG_LPL: Life Technologies and Expression Analysis (LTEA) Assay for Lipoprotein lipase (LPL) using HepaRG (AID 2283515)
Method in brief: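 HepaRG, 48 h exposure, 8-pt half-log dilutions from 100 uM, 0.5% DMSO vehicle, duplicates; qRT-PCR (Fluidigm array) of LPL mRNA vs housekeeping genes; bidirectional curve fit relative to DMSO baseline.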

[10] = read-out: MicroRNA 122 (MIR122), gene 406906; test: LTEA_HepaRG_MIR122: Life Technologies and Expression Analysis (LTEA) Assay for MicroRNA 122 (MIR122) using HepaRG (AID 2283516); note: the transcript read is the microRNA miR-122
Method in brief: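 qRT-PCR read-out (TaqMan, Fluidigm array), normalized to three housekeeping genes; HepaRG cells dosed 48 h at 8 concentrations up to 100 uM in 0.5% DMSO, duplicate; gain or loss fitted against DMSO baseline.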

[11] = read-out: matrix metalloproteinase-10 (MMP10), MMP10 (gene 4319); test: LTEA_HepaRG_MMP10: Life Technologies and Expression Analysis (LTEA) Assay for matrix metalloproteinase-10 (MMP10) using HepaRG (AID 2283517)
Method in brief: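 Transcript levels come from Fluidigm qRT-PCR normalized to three housekeeping genes, with curves fitted bidirectionally against 0.5% DMSO. Human HepaRG cells were dosed for 48 hours at concentrations up to 100 uM.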

[12] = read-out: matrix metalloproteinase-3 (MMP3), MMP3 (gene 4314); test: LTEA_HepaRG_MMP3: Life Technologies and Expression Analysis (LTEA) Assay for matrix metalloproteinase-3 (MMP3) using HepaRG (AID 2283519)
Method in brief: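 qRT-PCR read-out of MMP3 mRNA (normalised to three housekeeping genes) in HepaRG liver cells after 48 h chemical exposure; 8-point half-log series, top 100 uM, 0.5% DMSO vehicle. Bidirectional curve fitting against DMSO baseline.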

[13] = read-out: Nuclear factor NF-kappa-B p105 subunit (Homo sapiens) (UniProt P19838); test: LTEA_HepaRG_NFKB1: Life Technologies and Expression Analysis (LTEA) Assay for Nuclear Factor Kappa B Subunit 1 (NFKB1) using HepaRG (AID 2283521)
Method in brief: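 Differentiated human HepaRG cells were exposed for 48 h in serum-free induction medium to eight concentrations (top 100 uM, half-log steps, 0.5% DMSO), in duplicate. NFKB1 mRNA was measured by TaqMan qRT-PCR, normalized to ACTB/GAPDH/POLR2A, and fitted bidirectionally against DMSO.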

[14] = read-out: Protein phosphatase 2A (PPP2R4), PTPA (gene 5524); test: LTEA_HepaRG_PPP2R4: Life Technologies and Expression Analysis (LTEA) Assay for Protein phosphatase 2A (PPP2R4) using HepaRG (AID 2283522)
Method in brief: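 HepaRG, 48 h exposure, 8-pt half-log series from 100 uM, 0.5% DMSO vehicle, duplicates. Readout: PPP2R4 mRNA, Fluidigm qRT-PCR, housekeeping-normalized. Bidirectional curve fit vs DMSO baseline.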

[15] = read-out: Phosphatase and tensin (PTEN), PTEN (gene 5728); test: LTEA_HepaRG_PTEN: Life Technologies and Expression Analysis (LTEA) Assay for Phosphatase and tensin (PTEN) using HepaRG (AID 2283523)
Method in brief: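 HepaRG, 48 h exposure, 8-pt half-log series from 100 uM top, 0.5% DMSO vehicle, duplicates. Readout: Fluidigm qRT-PCR of PTEN transcript; housekeeping normalization (ACTB, GAPDH, POLR2A). Gain or loss fitted relative to DMSO baseline.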

[16] = read-out: solute carrier (SLC22A1), SLC22A1 (gene 6580); test: LTEA_HepaRG_SLC22A1: Life Technologies and Expression Analysis (LTEA) Assay for solute carrier (SLC22A1) using HepaRG (AID 2283524)
Method in brief: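 qRT-PCR readout (TaqMan, Fluidigm arrays) of SLC22A1 transcript, normalized to three housekeeping genes; bidirectional curve fit relative to 0.5% DMSO vehicle. Differentiated human HepaRG cells, 48 h chemical exposure, top concentration 100 uM, half-log steps, eight points.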

[17] = read-out: Pyruvate Dehydrogenase Kinase 4 (PDK4), PDK4 (gene 5166); test: LTEA_HepaRG_PDK4: Life Technologies and Expression Analysis (LTEA) Assay for Pyruvate Dehydrogenase Kinase 4 (PDK4) using HepaRG (AID 2283525)
Method in brief: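 HepaRG (human liver line), 48 h chemical exposure, 8-pt half-log CRC top 100 uM, 0.5% DMSO vehicle, duplicates. Readout: TaqMan qRT-PCR of PDK4 mRNA, housekeeping-normalized; gain/loss fit relative to DMSO baseline.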

[18] = read-out: NAD(P)H dehydrogenase [quinone] 1 (NQO1), NQO1 (gene 1728); test: LTEA_HepaRG_NQO1: Life Technologies and Expression Analysis (LTEA) Assay for NAD(P)H dehydrogenase [quinone] 1 (NQO1) using HepaRG (AID 2283526)
Method in brief: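 qRT-PCR read-out (Fluidigm TaqMan), normalized to three housekeeping genes, after 48 h chemical exposure of HepaRG cells. Concentrations: eight points, top 100 uM, half-log steps, 0.5% DMSO vehicle. Gain or loss of signal fitted relative to DMSO.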

[19] = read-out: Paternally Expressed 10 (PEG10), PEG10 (gene 23089); test: LTEA_HepaRG_PEG10: Life Technologies and Expression Analysis (LTEA) Assay for Paternally Expressed 10 (PEG10) using HepaRG (AID 2283520);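 for AC50: PEG10 transcript by qRT-PCR normalised to ACTB GAPDH and POLR2A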
Method in brief: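 qRT-PCR read-out: PEG10 mRNA normalised to three housekeeping genes, fitted bidirectionally against 0.5% DMSO vehicle. HepaRG cells received test chemicals for 48 h in serum-free induction medium, 8 points, top 100 uM, half-log steps.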

MYC, MYC (gene 4609) = test: LTEA_HepaRG_MYC: Life Technologies and Expression Analysis (LTEA) Assay for MYC using HepaRG (AID 2283518)
Method in brief: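 MYC transcript changes, up or down relative to 0.5% DMSO, from TaqMan qRT-PCR normalized to three housekeeping genes. Human HepaRG cultures received chemicals for 48 h at eight half-log concentrations up to 100 uM, in duplicate.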

Measured: AC50

Chain of Nuclear factor NF-kappa-B p105 subunit (Homo sapiens) (P19838 whole entry, looked up): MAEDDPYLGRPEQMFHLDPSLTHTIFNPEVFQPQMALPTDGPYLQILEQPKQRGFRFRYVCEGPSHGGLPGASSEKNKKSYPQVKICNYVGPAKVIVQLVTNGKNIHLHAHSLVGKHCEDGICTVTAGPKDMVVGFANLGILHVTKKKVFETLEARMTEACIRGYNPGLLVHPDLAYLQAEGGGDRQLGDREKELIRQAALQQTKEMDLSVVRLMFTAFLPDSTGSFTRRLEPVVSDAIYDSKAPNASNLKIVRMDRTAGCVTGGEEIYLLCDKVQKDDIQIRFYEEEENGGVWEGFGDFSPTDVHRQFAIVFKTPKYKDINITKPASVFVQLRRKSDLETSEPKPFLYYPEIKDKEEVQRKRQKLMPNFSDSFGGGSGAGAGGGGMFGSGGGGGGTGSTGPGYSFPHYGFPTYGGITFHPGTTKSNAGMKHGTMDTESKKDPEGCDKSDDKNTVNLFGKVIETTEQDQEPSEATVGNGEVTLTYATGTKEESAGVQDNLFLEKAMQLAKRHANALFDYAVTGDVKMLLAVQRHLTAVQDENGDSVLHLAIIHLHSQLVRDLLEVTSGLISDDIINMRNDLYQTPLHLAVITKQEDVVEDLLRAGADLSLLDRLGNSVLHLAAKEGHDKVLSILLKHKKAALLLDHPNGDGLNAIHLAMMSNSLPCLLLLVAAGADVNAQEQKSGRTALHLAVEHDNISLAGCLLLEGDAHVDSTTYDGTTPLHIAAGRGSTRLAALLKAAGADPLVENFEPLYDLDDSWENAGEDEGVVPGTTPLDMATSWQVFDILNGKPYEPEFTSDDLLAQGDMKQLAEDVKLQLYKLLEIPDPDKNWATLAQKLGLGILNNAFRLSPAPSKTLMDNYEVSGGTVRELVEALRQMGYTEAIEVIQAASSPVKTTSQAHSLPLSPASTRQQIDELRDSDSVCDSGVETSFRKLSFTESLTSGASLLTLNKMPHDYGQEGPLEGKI

CCC(=C(c1ccc(O)cc1)c1ccc(OCCN(C)C)cc1)c1ccccc1
active: [1] 67.9 µM | [2] 76.5 µM | [3] 91.8 µM | [4] 93.2 µM | [7] 89.3 µM | [10] 88.8 µM | [11] 72.4 µM | [16] 93.4 µM
inactive: [5] | [6] | [8] | [9] | [12] | [13] | [14] | [15] | [17] | [18]

COCC(C)O (stereo unspecified)
inactive: [1] | [2] | [3] | [5] | [6] | [7] | [8] | [10] | [11] | [12] | [19] | [13] | [14] | [15] | [16] | [17] | [18]

OCCC(F)(F)C(F)(F)C(F)(F)C(F)(F)C(F)(F)C(F)(F)C(F)(F)C(F)(F)F
inactive: [1] | [2] | [3] | [5] | [6] | [7] | [8] | [10] | [11] | MYC, MYC (gene 4609) | [12] | [13] | [14] | [15] | [16] | [17] | [18]

CC(O)CO (stereo unspecified)
inactive: [1] | [2] | [3] | [4] | [5] | [6] | [8] | [9] | [10] | [11] | [12] | [19] | [13] | [14] | [15] | [16] | [17] | [18]

OC1CCCCC1
inactive: [1] | [2] | [3] | [4] | [5] | [6] | [7] | [8] | [10] | [11] | [12] | [14] | [15] | [16] | [17] | [18]

CN1CCC[C@H]1c1cccnc1
inactive: [1] | [2] | [3] | [4] | [5] | [6] | [8] | [9] | [10] | [11] | MYC, MYC (gene 4609) | [12] | [19] | [14] | [15] | [16] | [17] | [18]

c1ccc2cc3c(ccc4ccccc43)cc2c1
inactive: [1] | [3] | [5] | [7] | [11] | [12] | [14] | [15] | [18]
active: [2] 8.36 µM | [6] 5.58 µM | [8] 12.7 µM | [9] 7.72 µM | [10] 15 µM | [19] 12.1 µM | [16] 18.6 µM | [17] 22.9 µM

Reference: PubChem BioAssay (EPA / NIEHS)
